BJeLR viab HTS: lowers viability of BJeLR cells; BJeLR fibroblasts viability, CellTiterGlo ATP luminescence, 48 h; HRASV12, hTERT and SV40 LT/ST transformed; AID 2275; viability loss activity score, % (no concentration beside the values); hit rate 0.64% among 30,000; in the data active = viability loss activity score above about 50%;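 note: higher score means fewer live cells and less ATP luminescence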
A1 inh: inhibitors of A1. hit rate 0.51% among 21,000. caspase activation, % (concentration not given with the values). MEF A1-2A-BIM cells, caspase-Glo luminescence, 3 h; percent of clofoctol signal, DMSO as zero;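 active = most replicate scores above 10, or exactly half above 10 with mean activity above 10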;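 note: effector caspase 3 and 7 activity cleaving a DEVD luciferin substrate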
Numbers without * were called inactive. Hits are enriched below; roughly 0.9% of the tested compounds scored in any of these assays.

`COc1cc([C@@H]2c3cc4c(cc3C(OC3O[C@@H]5COC(C)O[C@H]5[C@H](O)[C@H]3O)C3COC(=O)[C@@H]32)OCO4)cc(OC)c1O` (some centres not stated) gave BJeLR viab HTS 8 and A1 inh 1.
`N/C(=N/O)c1ccccc1N` gave BJeLR viab HTS 3 and A1 inh 1.
`O=C(/C=C\c1ccccc1)Nc1ccc(-c2cn3cccnc3n2)cc1` gave BJeLR viab HTS -1.
`Cc1cccc(OCCn2c(-c3cccc(C)c3)nc3ccccc32)c1` gave BJeLR viab HTS 5 and A1 inh -1.
Screening O=C(NCc1ccco1)c1ccccc1C(=O)c1ncc[nH]1 returned BJeLR viab HTS 0 and A1 inh 1.
Cc1cc[n+](Cc2ccccn2)c(N)c1 was read as BJeLR viab HTS 6 and A1 inh 0.
`CN1C(=O)C(C(=O)NC(C)(C)C)C2CC1(C)Oc1ccccc12` (configuration not stated) gave BJeLR viab HTS 1 and A1 inh 0.
Screening CCOC(=O)CCc1c(C)c(C#N)c2nc3ccccc3n2c1Cl returned BJeLR viab HTS 88*.
Screening O=C1C=CC(=O)N1c1ccccc1 returned BJeLR viab HTS 127* and A1 inh -5.
Screening OC1(/C=C/CN2CCCCC2)CCCCC1 returned BJeLR viab HTS 3 and A1 inh 1.
Screening CC1=C(c2ccc(C)cc2)S(=O)(=O)NC1=NC1CCN(Cc2ccccc2)CC1 returned BJeLR viab HTS 2 and A1 inh 9.6*.
Screening C=C1C(=O)O[C@H]2C1[C@H](OC(=O)/C(C)=C/CO)C/C(C)=C\CC[C@@]1(C)OC21 (some centres not stated) returned BJeLR viab HTS -7 and A1 inh 0.
For CC(C)(C)n1nc(-c2ccc(Cl)cc2)c2c(N)ncnc21 the results were BJeLR viab HTS 7 and A1 inh 13*.
Screening CCCC(C)NC(=O)Cc1ccc(Cl)cc1 (configuration not stated) returned BJeLR viab HTS 0 and A1 inh 0.
OC(CN1CCOCC1)c1ccccc1 (configuration not stated) was read as BJeLR viab HTS -3 and A1 inh -1.
For C[C@H](CO)N1C[C@H](C)[C@H](CN(C)C(=O)Nc2ccc(C(F)(F)F)cc2)Oc2ccc(NS(=O)(=O)c3cccs3)cc2C1=O the results were BJeLR viab HTS -2 and A1 inh 12*.
`Cc1cccc(C)c1NC(=S)N(CCC#N)C(C)C` gave BJeLR viab HTS -6 and A1 inh 1.
CC1=C(C(=O)OC2CCCC2)C(c2cccc(Cl)c2)CC(=O)N1 (configuration not stated) was read as BJeLR viab HTS 0.
For Cc1cc(C)cc(-n2c(SCC(=O)Nc3ccccc3C(F)(F)F)nc3c(c2=O)SCC3)c1 the results were BJeLR viab HTS -5 and A1 inh 1.
`CN(C(=O)c1ccc2c(=O)n3c(nc2c1)CCCCC3)C1CCCCC1` gave BJeLR viab HTS -1.
Screening CC1CCCCN1C(=O)c1cccs1 (configuration not stated) returned BJeLR viab HTS -2 and A1 inh 1.
`O=C(O)CCNC(=O)Nc1ccccc1` gave BJeLR viab HTS -2 and A1 inh -1.
For O=C(CS(=O)(=O)c1ccc(C(F)(F)F)cc1Cl)Nc1ccc(F)cc1 the results were BJeLR viab HTS 3 and A1 inh 0.
For N#Cc1c(C(F)(F)F)cc(-c2cccs2)nc1S/C=C/C(=O)c1ccccc1 the results were BJeLR viab HTS 57* and A1 inh 0.
For O=C(NCC1CCCO1)c1ccc2c(c1)sc1nc(-c3ccccc3)cn12 (configuration not stated) the results were BJeLR viab HTS 1 and A1 inh -1.
Screening CC1=C(c2ccc(C)cc2)S(=O)(=O)NC1=NC(C)C12CC3CC(CC(C3)C1)C2 (configuration not stated) returned BJeLR viab HTS -4 and A1 inh 0.
Screening Cc1ccc2nc(-c3ccncc3)cc(-c3ccccc3)c2c1 returned BJeLR viab HTS 1 and A1 inh inconclusive.
For COc1ccc(CCNC(=O)Cn2ccc3ccccc3c2=O)cc1OC the results were BJeLR viab HTS -6.
`COc1ccc(-c2coc3c(C)c4oc(=O)c5c(c4cc23)CCCC5)cc1F` gave BJeLR viab HTS 1 and A1 inh 0.
Screening CCOc1ccc(-c2nc3ccc(-c4nc5ccc(N6CCN(C)CC6)cc5[nH]4)cc3[nH]2)cc1 returned BJeLR viab HTS 126* and A1 inh 0.
Screening C[C@H]1CC[C@@H]2[C@@H](C(=O)c3c(O)c([C@]4(O)CC[C@@H](O)[C@H]5O[C@H]54)cn(O)c3=O)[C@@H](C)C=C[C@H]2C1 returned BJeLR viab HTS 53* and A1 inh 46*.
`CCOC(=O)c1ccc(Nc2cc(C)nc(C)c2C(=O)OCC)cc1` gave BJeLR viab HTS 1.
`C=C1C(=O)OC2/C=C(\CO)C(OC(C)=O)C/C=C(/C)CC(OC(=O)/C(C)=C\CO)C12` (configuration not stated) gave BJeLR viab HTS 34 and A1 inh 1.
For COc1ccc2[nH]c3c(=O)n(Cc4ccc(C(=O)NCCc5ccc(C)cc5)cc4)c(=S)[nH]c3c2c1 the results were BJeLR viab HTS 4 and A1 inh 112*.
`O=C(CSc1nc2c(sc3ccccc32)c(=O)n1CC1CCCO1)c1ccccc1` (configuration not stated) gave BJeLR viab HTS 5 and A1 inh -1.
`Cc1ccc2nc(S/C=C/C(=O)c3ccccc3)[nH]c2c1` gave BJeLR viab HTS 72* and A1 inh 5.
`COC(=O)c1sccc1S(=O)(=O)Nc1ccc(-c2cn3c(n2)SCC3)cc1` gave BJeLR viab HTS 0 and A1 inh 0.
For COc1cc([C@@H]2c3cc4c(cc3[C@@H](OC3OC5COC(C)OC5C(O)C3O)[C@H]3COC(=O)[C@H]23)OCO4)cc(OC)c1O (some centres not stated) the results were BJeLR viab HTS 52* and A1 inh 1.
Screening O=C1CC(=O)N(c2ccccc2)N1c1ccccc1 returned BJeLR viab HTS 1 and A1 inh 1.
C=C(C)C(=O)O[C@H]1[C@H]2C(=C)C(=O)O[C@@H]2C[C@@H](C)/C=C/C(=O)[C@](C)(O)[C@@H]1OC(C)=O was read as BJeLR viab HTS 59* and A1 inh 2.
O=C1c2c(O)ccc(O)c2C(=O)c2c(NCCNCCO)ccc(NCCNCCO)c21 was read as BJeLR viab HTS 110* and A1 inh 0.
`CN(C)c1ccc(C(=C2C=CC(=[N+](C)C)C=C2)c2ccc(N(C)C)cc2)cc1` gave BJeLR viab HTS 127* and A1 inh 58*.
For O=C(c1ccc2c(c1)C(=O)c1ccccc1-2)c1ccccc1Br the results were BJeLR viab HTS 5 and A1 inh 0.
CCOC(=O)C1=C(c2ccccc2)Nc2nnnn2C1c1ccc(Br)cc1 (configuration not stated) was read as BJeLR viab HTS -8.
Screening COc1ccc(-n2nc3c(c2NC(=O)/C=C\c2ccc4c(c2)OCO4)CS(=O)(=O)C3)cc1 returned BJeLR viab HTS 1 and A1 inh 1.
For O=C(COC(=O)c1ccc(Br)cc1)c1ccc(Br)cc1 the results were BJeLR viab HTS 2 and A1 inh -1.
`C=C(C)C(=O)O[C@H]1[C@H]2C(=C)C(=O)O[C@@H]2C[C@@H](C)/C=C/C(=O)[C@](C)(O)[C@@H]1OC(=O)C(=C)C` gave BJeLR viab HTS 72* and A1 inh 2.
CC(C)c1c(O)ccc2c1CCC1C(C)(C)CCC[C@]21C (some centres not stated) was read as BJeLR viab HTS 5 and A1 inh 43*.
For Cc1ccc(/C=C/C(=O)N(Cc2ccccc2)c2ccccn2)cc1 the results were BJeLR viab HTS 6 and A1 inh 0.
